Experimental data as given in the supplement of paper PMC7765376.
Whole data set: some 1,500 compounds, median “Excess HSA synergy score (sum over dose matrix of excess over highest single agent)” near 43, cut for the lowest 2% near -900. The sample as a whole holds a higher share of the lowest values than the screen did.

Tested on: PEO-1
Experiment: Excess HSA synergy score (sum over dose matrix of excess over highest single agent) (score (summed % response)); higher = less synergy / more antagonism (negative = synergy)
Details: 72 h, read-out: viability/apoptosis luminescence (CellTiter-Glo or Caspase3-Glo / not stated per table)
[1] = matrix design: 6x6, 5-fold dilutions (primary screen)

Structure (SMILES) | Excess HSA synergy score [1] | Excess HSA synergy score (matrix design: 10x10, 9-step dilutions (confirmatory))
CCOc1ccc(Cc2cc([C@@H]3O[C@H](CO)[C@@H](O)[C@H](O)[C@H]3O)ccc2Cl)cc1 [Dapagliflozin] + CC[C@H](NC(=O)[C@H](C)NC)C(=O)N1C[C@@H](O)C[C@H]1Cc1c(-c2[nH]c3cc(F)ccc3c2C[C@@H]2C[C@H](O)CN2C(=O)[C@H](CC)NC(=O)[C@H](C)NC)[nH]c2cc(F)ccc12 [Birinapant] | 212 | –
Nc1ccc(C(=O)Nc2cccc(-c3nc(N4CCOCC4)c4oc5ncccc5c4n3)c2)cn1 + CC[C@H](NC(=O)[C@H](C)NC)C(=O)N1C[C@@H](O)C[C@H]1Cc1c(-c2[nH]c3cc(F)ccc3c2C[C@@H]2C[C@H](O)CN2C(=O)[C@H](CC)NC(=O)[C@H](C)NC)[nH]c2cc(F)ccc12 [Birinapant] | -134 | –
Cc1cc(O)c2c3c4c(cc(O)c13)C(C)(C)C(=O)c1c(O)cc(O)c(c1-4)C2=O [Resistomycin] + CC[C@H](NC(=O)[C@H](C)NC)C(=O)N1C[C@@H](O)C[C@H]1Cc1c(-c2[nH]c3cc(F)ccc3c2C[C@@H]2C[C@H](O)CN2C(=O)[C@H](CC)NC(=O)[C@H](C)NC)[nH]c2cc(F)ccc12 [Birinapant] | -31.1 | –
CCN1CCN(CC(=O)Nc2ccc(-c3cccc4c(=O)cc(N5CCOCC5)oc34)c3sc4ccccc4c23)CC1 + CC[C@H](NC(=O)[C@H](C)NC)C(=O)N1C[C@@H](O)C[C@H]1Cc1c(-c2[nH]c3cc(F)ccc3c2C[C@@H]2C[C@H](O)CN2C(=O)[C@H](CC)NC(=O)[C@H](C)NC)[nH]c2cc(F)ccc12 [Birinapant] | 32 | –
CO[C@@]12[C@H](COC(N)=O)C3=C(C(=O)C(C)=C(N)C3=O)N1C[C@@H]1N[C@@H]12 [Mitomycin C] + CC[C@H](NC(=O)[C@H](C)NC)C(=O)N1C[C@@H](O)C[C@H]1Cc1c(-c2[nH]c3cc(F)ccc3c2C[C@@H]2C[C@H](O)CN2C(=O)[C@H](CC)NC(=O)[C@H](C)NC)[nH]c2cc(F)ccc12 [Birinapant] | -351 | -1240
Cc1c(C(=O)Nc2ccc(N3C[C@@H](C)O[C@@H](C)C3)nc2)cccc1-c1ccc(OC(F)(F)F)cc1 [Sonidegib] + CC[C@H](NC(=O)[C@H](C)NC)C(=O)N1C[C@@H](O)C[C@H]1Cc1c(-c2[nH]c3cc(F)ccc3c2C[C@@H]2C[C@H](O)CN2C(=O)[C@H](CC)NC(=O)[C@H](C)NC)[nH]c2cc(F)ccc12 [Birinapant] | 68.2 | –
CC(C)OC(=O)C1=CN(C(=O)c2ccc(F)c(F)c2)CC(C)(C)c2c1[nH]c1ccccc21 [Turofexorate isopropyl] + CC[C@H](NC(=O)[C@H](C)NC)C(=O)N1C[C@@H](O)C[C@H]1Cc1c(-c2[nH]c3cc(F)ccc3c2C[C@@H]2C[C@H](O)CN2C(=O)[C@H](CC)NC(=O)[C@H](C)NC)[nH]c2cc(F)ccc12 [Birinapant] | 99.9 | –
